Experiment [1] in a line: compounds binding Alexa647 anti-His antibody – biochemical, small-molecule microarray, 635 nm fluorescence, artefact control for SMM control protein annotation, primary screen (AID 1128).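 Also: score merges feature fluorescence with signal-to-noise for each printed compound spot.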 To be noted: higher = more signal.
The subject of experiment [2] is Human papillomavirus type 1a E7 protein (residues 1-88). Kind of experiment: HPV1a E7 small-molecule binders, primary screen, biochemical, small-molecule microarray, residues 1-88, 635 nm (AID 1129). The note with it: small-molecule microarray binding, fluorescence 635 nm; higher = more signal.
Experiment [3] deals with Focal adhesion kinase 1 (Homo sapiens) (UniProt Q05397). Kind of experiment: PTK2 protein binding on printed compound slides – biochemical, small-molecule microarray, 635/667 nm fluorescence, BSA, DTT, primary screen (AID 1130).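 Also: composite of spot emission at 667 nm and signal to noise over triplicate slides.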 To be noted: 635 nm fluorescence, higher = more signal.
Sequence of Focal adhesion kinase 1 (Homo sapiens) (Q05397 whole entry, looked up): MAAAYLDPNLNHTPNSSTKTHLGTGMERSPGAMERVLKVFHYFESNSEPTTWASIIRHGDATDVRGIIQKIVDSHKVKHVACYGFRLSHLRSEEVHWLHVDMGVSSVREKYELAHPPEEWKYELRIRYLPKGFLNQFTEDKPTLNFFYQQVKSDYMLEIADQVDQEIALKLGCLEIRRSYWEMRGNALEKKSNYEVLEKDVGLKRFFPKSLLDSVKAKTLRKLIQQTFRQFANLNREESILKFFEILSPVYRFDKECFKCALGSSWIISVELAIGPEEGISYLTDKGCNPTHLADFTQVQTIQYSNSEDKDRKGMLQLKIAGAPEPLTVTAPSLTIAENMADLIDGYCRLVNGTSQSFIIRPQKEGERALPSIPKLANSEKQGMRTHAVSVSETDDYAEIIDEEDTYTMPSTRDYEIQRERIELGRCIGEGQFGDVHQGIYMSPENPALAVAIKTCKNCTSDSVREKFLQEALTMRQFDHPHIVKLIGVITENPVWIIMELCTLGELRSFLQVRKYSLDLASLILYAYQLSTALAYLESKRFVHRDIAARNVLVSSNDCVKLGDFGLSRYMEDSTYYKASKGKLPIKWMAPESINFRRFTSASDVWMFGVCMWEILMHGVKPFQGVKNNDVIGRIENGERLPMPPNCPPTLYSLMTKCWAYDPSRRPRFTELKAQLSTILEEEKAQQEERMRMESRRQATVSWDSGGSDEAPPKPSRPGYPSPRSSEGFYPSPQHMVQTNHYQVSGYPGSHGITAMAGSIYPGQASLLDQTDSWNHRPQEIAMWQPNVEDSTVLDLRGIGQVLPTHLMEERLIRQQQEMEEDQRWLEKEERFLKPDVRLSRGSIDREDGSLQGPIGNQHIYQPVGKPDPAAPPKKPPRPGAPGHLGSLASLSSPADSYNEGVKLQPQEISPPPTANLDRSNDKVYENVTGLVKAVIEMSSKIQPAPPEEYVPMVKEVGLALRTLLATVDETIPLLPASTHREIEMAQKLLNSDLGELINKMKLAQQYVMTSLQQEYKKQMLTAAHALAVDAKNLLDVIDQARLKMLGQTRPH
The test system of experiment [4] is Fibrinogen (Alexa647-labelled). Put plainly: Alexa647-fibrinogen binding to printed small molecules – biochemical, small-molecule microarray, 635/667 nm fluorescence, artefact control for SMM control-protein annotation, profiling panel (AID 1131).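 Also: z-score merges 667 nm fluorescence with per-spot signal-to-noise over triplicate slides.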 To be noted: fibrinogen-A647 binding fluorescence, higher = more signal.
Experiment [5] concerns the target Follistatin (Homo sapiens) (UniProt P19883). Put plainly: FST protein binding to printed compounds – biochemical, small-molecule microarray, 635/667 nm fluorescence, primary screen (AID 1132). To be noted: 635 nm fluorescence, higher = more signal.
The target of experiment [6] is Fibroblast growth factor 2 (Homo sapiens) (UniProt P09038). Put plainly: basic fibroblast growth factor binding to printed compounds – biochemical, small-molecule microarray, 635/667 nm fluorescence, primary screen (AID 1133). The note with it: FGF2, fluorescence 635/667, higher = more signal.
Sequence of Fibroblast growth factor 2 (Homo sapiens) (P09038 whole entry, looked up): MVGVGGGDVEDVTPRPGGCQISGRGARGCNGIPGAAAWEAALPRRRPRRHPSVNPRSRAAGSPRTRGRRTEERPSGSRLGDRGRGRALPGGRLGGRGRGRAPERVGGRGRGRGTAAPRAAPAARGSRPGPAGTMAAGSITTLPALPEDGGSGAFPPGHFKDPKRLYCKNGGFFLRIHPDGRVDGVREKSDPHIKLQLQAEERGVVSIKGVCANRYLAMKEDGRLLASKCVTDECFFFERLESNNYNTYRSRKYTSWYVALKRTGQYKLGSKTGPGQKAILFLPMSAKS
The nature of experiment [7]: JC-1 mitochondrial potential readout, lung cancer cells – cell-based, A549, JC-1 fluorescence, basal, 24 h, 100 nL, profiling panel (AID 1138).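 Also: A549 lung adenocarcinoma cells under basal conditions with no added stimulus; test concentration not given here.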 To be noted: higher = more signal.
Another experiment deals with Lefty1. Put plainly: Lefty1 protein binding to printed compounds – biochemical, small-molecule microarray, 635/667 nm fluorescence, primary screen (AID 1139). The note with it: fluorescence 635/667, higher = more signal.
The test system of experiment [8] is wheat germ agglutinin (Triticum aestivum), Alexa647-labelled. Put plainly: Alexa647-WGA lectin binding to printed small molecules – biochemical, small-molecule microarray, 635/667 nm fluorescence, artefact control for SMM control-protein annotation, profiling panel (AID 1140).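 Also: score merges 667 nm feature emission with signal to noise over triplicate slides.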 The note with it: WGA-A647 binding, 635 nm fluorescence, higher = more signal.
Experiment [9] addresses Luciferin 4-monooxygenase (Photinus pyralis) (UniProt P08659). Put plainly: inhibition of purified Photinus pyralis luciferase – biochemical, luminescence, purified enzyme, 2006 set, primary screen (AID 1141).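 Also: cell-free assay with purified firefly luciferase at 100 ng per well in PBS; test concentration not given here.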 The note with it: purified firefly luciferase, SteadyGlo luminescence, 30 min; higher = more signal, called active from +8 up or from −8 down.
The test system of experiment [10] is Wnt5a (protein binding on small-molecule microarray). Kind of experiment: small molecules binding Wnt5a protein – biophysical, small-molecule microarray, 635/667 nm fluorescence, primary screen (AID 1142).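 Also: fluorescence read at 667 nm with signal to noise per printed feature.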 To be noted: 635 nm fluorescence, higher = more signal.
Experiment [11] in a line: ATP-based viability of Huh7 replicon cells – cell-based, CellTiter-Glo luminescence, basal, 48 h, cytotoxicity control for HCV replication inhibitor project, primary screen (AID 1143).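 Also: Huh7 hepatoma cells carrying a hepatitis C replication reporter with no stimulus; test concentration not given here.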 To be noted: higher = more signal, called active from +8 up or from −8 down.
Experiment [12] is described as follows: Pseudomonas biofilm growth suppression – PAO1 strain, BacTiter-Glo luminescence, LB-PBS, primary screen (AID 1144). The note with it: P. aeruginosa PAO1 biofilm, 12 h, higher = more signal.
Experiment [13] in a line: basal CRE-LacZ reporter activity in PC12 – cell-based, unstimulated, primary screen (AID 1145). To be noted: no forskolin, luminescence, 4.5 h, higher = more signal, called active from +8 up or from −8 down.
Experiment [14] is described as follows: forskolin-driven CRE-LacZ activity in PC12 – cell-based, CRE-LacZ reporter, forskolin-stimulated, primary screen (AID 1146).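 Also: PC12 cells with 6xCRE LacZ reporter stimulated by forskolin 10 µM; beta-galactosidase reporter signal reflecting CREB driven transcription.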 The note with it: luminescence, 4.5 h, higher = more signal, called active from +8 up or from −8 down.
The target in experiment [15] is Streptavidin (Streptomyces avidinii) (UniProt P22629). Put plainly: compounds binding control protein streptavidin – biophysical, small-molecule microarray, 635/667 nm fluorescence, artefact control for SMM compound annotation, primary screen (AID 1147).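 Also: signal reflects streptavidin binding to arrayed compounds as a control protein.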 The note with it: higher = more signal.
Sequence of Streptavidin (Streptomyces avidinii) (P22629 whole entry, looked up): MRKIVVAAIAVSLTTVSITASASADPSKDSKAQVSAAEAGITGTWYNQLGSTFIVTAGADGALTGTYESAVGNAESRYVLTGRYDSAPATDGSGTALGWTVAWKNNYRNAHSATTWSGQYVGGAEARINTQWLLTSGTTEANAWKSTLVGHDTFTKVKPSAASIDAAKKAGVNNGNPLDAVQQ
A short description of experiment [16]: probe aInhba binding on compound microarray – biochemical, small-molecule microarray, 635/667 nm fluorescence, primary screen (AID 1148).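 Also: score merges 667nm spot fluorescence with signal-to-noise for antibody binding to printed compounds.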 The note with it: higher = more signal.
Experiment [17] concerns the target Torsin-1A (Homo sapiens) (UniProt O14656). Kind of experiment: TOR1A wild-type binding on microarray – cell lysate, small-molecule microarray, lysate, 635/667 nm, primary screen (AID 1149). To be noted: COS7 hTOR1A-WT lysate, 635 nm fluorescence, higher = more signal.
Experiment [18] has the same target. Put plainly: torsin A mutant lysate binding on microarrays – cell lysate, small-molecule microarray, COS7 lysate, 635/667 nm fluorescence, primary screen (AID 1150).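 Also: score pools 667 nm emission and signal to noise measuring lysate protein binding.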 The note with it: COS7 hTOR1A mutant lysate, 635 nm fluorescence, higher = more signal.
The test system of experiment [19] is Sonic hedgehog protein (Shh). Kind of experiment: Sonic hedgehog microarray binding compounds – biochemical, small-molecule microarray, 635/667 nm fluorescence, primary screen (AID 1151).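 Also: Shh protein binding to compounds spotted on small-molecule microarray slides; score combines spot fluorescence intensity with signal-to-noise across triplicate slides.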 The note with it: 635 nm fluorescence, higher = more signal.

Active and inactive are the calls of the source. Unless noted, no rule for the calls is given here.

Sequence of Torsin-1A (Homo sapiens) (O14656 whole entry, looked up): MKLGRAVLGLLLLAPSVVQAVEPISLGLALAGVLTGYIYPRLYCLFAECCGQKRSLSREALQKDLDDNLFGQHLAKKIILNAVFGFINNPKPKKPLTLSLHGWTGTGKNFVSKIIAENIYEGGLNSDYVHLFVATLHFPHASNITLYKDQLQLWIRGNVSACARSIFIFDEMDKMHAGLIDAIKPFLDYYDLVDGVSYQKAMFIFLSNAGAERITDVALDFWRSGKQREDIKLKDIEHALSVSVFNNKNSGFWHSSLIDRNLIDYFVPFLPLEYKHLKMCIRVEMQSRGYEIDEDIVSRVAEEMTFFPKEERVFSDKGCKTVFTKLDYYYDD
Sequence of Luciferin 4-monooxygenase (Photinus pyralis) (P08659 whole entry, looked up): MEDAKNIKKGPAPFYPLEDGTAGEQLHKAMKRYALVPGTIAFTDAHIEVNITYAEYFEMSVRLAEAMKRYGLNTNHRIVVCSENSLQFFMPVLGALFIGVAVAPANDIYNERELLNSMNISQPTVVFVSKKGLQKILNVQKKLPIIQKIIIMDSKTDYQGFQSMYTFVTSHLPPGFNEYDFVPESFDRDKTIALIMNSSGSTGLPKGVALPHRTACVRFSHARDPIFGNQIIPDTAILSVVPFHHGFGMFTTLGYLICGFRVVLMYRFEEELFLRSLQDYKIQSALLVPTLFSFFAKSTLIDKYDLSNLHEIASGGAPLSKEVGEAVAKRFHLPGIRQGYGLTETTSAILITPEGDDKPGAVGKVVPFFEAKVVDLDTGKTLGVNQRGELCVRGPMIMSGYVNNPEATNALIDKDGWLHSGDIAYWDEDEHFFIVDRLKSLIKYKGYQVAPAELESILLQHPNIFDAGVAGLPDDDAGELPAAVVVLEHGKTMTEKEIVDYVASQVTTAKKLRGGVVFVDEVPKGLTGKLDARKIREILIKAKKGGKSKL
Sequence of Follistatin (Homo sapiens) (P19883 whole entry, looked up): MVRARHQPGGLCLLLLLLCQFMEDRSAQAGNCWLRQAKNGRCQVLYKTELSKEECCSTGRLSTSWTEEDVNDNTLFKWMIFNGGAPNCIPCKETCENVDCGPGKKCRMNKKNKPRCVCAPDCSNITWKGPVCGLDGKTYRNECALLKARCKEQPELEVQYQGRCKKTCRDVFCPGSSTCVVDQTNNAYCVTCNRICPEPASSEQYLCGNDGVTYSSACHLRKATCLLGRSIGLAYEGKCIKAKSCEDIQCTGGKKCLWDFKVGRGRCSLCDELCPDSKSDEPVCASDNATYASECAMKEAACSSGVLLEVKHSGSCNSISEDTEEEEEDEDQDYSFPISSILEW

Turning to `COc1ccc(CCNC(=O)[C@@]2(C)c3ccccc3C(=O)N(Cc3ccc(OC(F)(F)F)cc3)[C@H]2c2ccc(CO)cc2)cc1`, the composite z-score was -0.0781 in experiment [1]; 1.21 in experiment [2]; 1.13 in experiment [3]; 0.576 in experiment [4]; 1.3 in [5]; 1.76 in [6]. The composite z-score in the experiment with Lefty1 is 0.268; in experiment [8], 0.375; in experiment [10], 0.887; in experiment [15] it was -0.535; in experiment [16], -0.166; in the experiment with Torsin-1A (Homo sapiens) [17], 0.43. For the same molecule, the figures for the composite z-score (with Torsin-1A (Homo sapiens) [18]; in experiment [19]) were 1.43 and 1.23, respectively. The z-score in [7] is 0.791; in [9], -0.629 (inactive); in [11], -4.18 (inactive); in experiment [12] it was 0.175 (inactive); in experiment [13], -0.179 (inactive); in [14] it was 0.175 (inactive).
Take `O=C1C2C=CC(C(O)C3CCCCC3)N(Nc3ccccc3F)C2C(=O)N1c1ccccc1` (stereo not given): the composite z-score is 1.87 in experiment [1]; 1.23 in [2]; 1.76 in experiment [3]; 1.01 in experiment [4]; 1.17 in experiment [5]; -0.494 in experiment [6]. Also, the composite z-score in the experiment on Lefty1 is 0.168; in experiment [8] it was 0.682; in [10], 0.442; in experiment [15], 1.5; in experiment [16] it was 0.448; in the experiment with Torsin-1A (Homo sapiens) [17] it was 0.258. Also, the composite z-score is 1.12 with Torsin-1A (Homo sapiens) [18] and -0.324 in experiment [19]. Also, the z-score in experiment [7] is -0.791; in [9], -1.02 (inactive); in experiment [11], -2.88 (inactive); in [12], -0.469 (inactive); in experiment [13], 0.826 (inactive); in [14] it was -0.904 (inactive).
As to `CC[C@@H]1C=C(C(=O)O)[C@H](c2cccc(Cl)c2)N1S(=O)(=O)c1ccc(C)cc1`, the composite z-score is 1.47 in experiment [1]; 1.14 in [2]; 0.887 in experiment [3]; -0.611 in [4]; -0.126 in experiment [5]; -0.686 in experiment [6]. The composite z-score was -0.908 in the experiment on Lefty1; 0.226 in [8]; -0.23 in [10]; 0.326 in experiment [15]; -0.0018 in experiment [16]; 1.65 with Torsin-1A (Homo sapiens) [17]. Also, the composite z-score with Torsin-1A (Homo sapiens) [18] is 0.314; in experiment [19] it was -0.726. The z-score in experiment [7] is 0.435; in experiment [9], 0.556 (inactive); in [11], -0.733 (inactive); in experiment [12] it was 1.24 (inactive); in [13], -0.322 (inactive); in experiment [14], -0.166 (inactive).
For `COc1c(C)cc(-c2nc(-c3ccccc3)c3c(c2C)CO[Si]3(C(C)C)C(C)C)cc1C`, the composite z-score in experiment [1] was -0.0017; in [2], 0.223; in experiment [3] it was 0.0945; in experiment [4], 0.42; in [5], 0.62; in experiment [6], 0.376. The composite z-score in the experiment with Lefty1 is 0.53; in [8], -0.0784; in [10] it was 0.302; in experiment [15], -0.0316; in experiment [16] it was -0.0604; with Torsin-1A (Homo sapiens) [17] it was -0.0284. Moreover, the composite z-score with Torsin-1A (Homo sapiens) [18] was 0.0463; in experiment [19], 0.419. In addition, the z-score in [7] was 0.87; in experiment [9], 0.722 (inactive); in experiment [11], -0.59 (inactive); in experiment [12], 0.306 (inactive); in experiment [13], 0.54 (inactive); in experiment [14] it was 0.456 (inactive).

For the origin of these results see PubChem BioAssay.
